Hits are enriched below; roughly 6.2% of the tested compounds scored in any of these assays.
ATXN2 expr inh: ATXN2 expression inhibition. AID 1745845. HEK-293 ATXN2-luciferase reporter, luminescence, 24 h. actives 0.72% (n = 360,000). Potency, µM (series often up to 57 µM), for inactives: at the top dose activity change, negative = inhibition, usual class: inhibitors; note: % is set by controls: 0 for no effect and ±100 for the full control effect; nearly all actives have a fitted effect of over 55% in size
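qHTS (up to 57 uM final) was run with 24 h compound exposure of reporter cells at 37 °C. Each well was multiplexed: SteadyGlo luminescence measured ATXN2-luciferase expression after a fluorogenic Gly-Phe-AFC viability readout (25 uM final).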
HT1080-NT tox: kills 2HG-producing HT-1080-NT fibrosarcoma cells; HT-1080-NT fibrosarcoma viability, CellTiter-Glo ATP luminescence, 48 h; Potency, µM (doses to about 46.1 µM), inactives show at the top dose activity, negative = less viability, usual class: cytotoxic; actives 1.6% (n = 360,000);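 note: NT is the 2HG producing partner of a matched IDH1 knockdown line; 0% = DMSO-treated cells and -100% = media-only wells without cells; nearly all actives have a fitted effect of over 55% in size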
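750 cells/well, RPMI + 5% FBS; 2 h settle, compound pin-transfer, 48 h at 37 degrees C. CellTiter-Glo 10 min RT, luminescence. Normalized to DMSO and media-only wells.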
KB-V1 cytotox: KB-V1 MDR subline cytotoxicity. KB-V1 MDR cells viability, CellTiter-Glo, 72 h. actives 3.4% (n = 400,000). AID 1347076. Potency, µM (series often up to 46.1 µM), hits mostly cytotoxic; note: % is set by controls: 0 for no effect and ±100 for the full control effect; nearly all actives have a fitted effect of over 60% in size
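Following 72 h at 37 degrees C with compound, KB-V1 cell viability was read by CellTiter-Glo luminescence, medium being phenol-red-free DMEM plus 10% FBS; concentration-response parameters came from normalized, curve-fitted qHTS data.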
KB-3-1 tox: kills parental KB-3-1 adenocarcinoma cells; KB-3-1 viability, CellTiter-Glo ATP luminescence, 72 h; actives 1.4% (n = 400,000); Potency, µM (highest dose often 46.1 µM), hits mostly cytotoxic; note: % is set by controls: 0 for no effect and ±100 for the full control effect; nearly all actives have a fitted effect of over 60% in size
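KB-3-1 cells, DMEM (no phenol red) + 10% FBS; compound by pin transfer, 72 h, 37 °C. Readout: CellTiter-Glo luminescence after 10 min. Data normalized, curve-fitted.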
HT1080 IDH1KD tx: HT-1080 IDH1 knockdown cell toxicity (counter line). HT-1080 IDH1 knockdown viability, ATP luminescence, 48 h. Potency, µM (highest dose often 46.1 µM), inactives show top-dose activity, negative = toxicity, hits mostly cytotoxic. actives 2% (n = 360,000);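 note: 0% = DMSO wells and -100% = cell-free medium wells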
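After a 2 h attachment period, IDH1KD HT-1080 cells took pin-transferred compound for 48 h at 37 °C; ATP-based luminescence after 10 min room-temperature reagent incubation reported viability.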
S2 tox: viability counter-screen for ATXN expression inhibitors. actives 0.49% (n = 400,000). S2 cells (HEK-293 line with an ATXN2-luciferase reporter) viability, CellTiter-Fluor protease fluorescence, 24 h. Potency, µM (titrated, usually from 56.7 µM), hits mostly cytotoxic; note: nearly all actives have a fitted effect of over 40% in size
* marks the source's active call; other numbers are inactive results; i = inactive; ? = inconclusive; . = no result shown; ! = a repeat was not active; [ ] = dose if it differs, or a comment. Calls come from the whole dose curve; as a rule, active = well fitted curve in the direction sought with a large enough effect; inconclusive = small, poorly fitted or top-dose-only effect, or another doubt; inactive = no such curve, though single readings can be large; an effect the other way counts as inactive or inconclusive. Potency is the fitted concentration of half-maximal effect.

SMILES	ATXN2 expr inh	HT1080-NT tox	KB-V1 cytotox	KB-3-1 tox	HT1080 IDH1KD tx	S2 tox
COCCNC(=S)N/N=C(\C)CCc1ccc2c(c1)OCO2	2%	-4%	i	i	15%	i
N#CC1=C2SCN(Cc3ccccc3)CN2C(=O)CC1c1ccccc1F (stereo unspecified)	-6%	-3%	i	i	-1%	i
Cc1cccc(C(=O)Nc2sc3c(c2C(=O)Nc2ccccc2)CCC3)c1	0%	.	i	i	.	?
Cn1c2ccccc2c2cc(C(=O)NNC(=O)CCl)sc21	?	?	?	?	21µM*	.
Cc1ccccc1S(=O)(=O)Cc1ccc(C(=O)NCCCN2CCCC(C)C2)o1 (stereo unspecified)	-2%	-1%	?	i	2%	i
CCN(c1ccccc1)S(=O)(=O)c1ccc(Cl)c(NC(=O)COC(=O)C2CC2C)c1 (stereo unspecified)	10%	-1%	i	i	-7%	i
COc1ccc(C#Cc2c(-c3ccsc3)oc3ccc(N4CCOCC4)cc23)cc1	0%	-1%	i	i	5%	i
Oc1cccc(C(O)CNCc2ccc(-c3ccccc3)cc2)c1 (stereo unspecified)	?	16µM*	?	?	21µM*	?
Cc1cccc2cc(CN(Cc3cccs3)S(=O)(=O)c3ccc4c(c3)OCCO4)c(=O)[nH]c12	-1%	-2%	5.2µM*	?	-19%	i
Cc1nn(CC(=O)Nc2ccc3c(c2)nc(CCN2CCCCC2)n3C)c(=O)c2ccccc12	-2%	?	i	i	2.8µM*	i
COCCNC(=O)c1cnc2sc(N3CCC(C)CC3)nn2c1=O	-2%	.	i	i	.	i
O=C1c2cc3ccccc3c(-c3ccccc3)c2C(=O)N1c1ccccn1	-2%	2%	13µM*	i	1%	i
COc1ccc(C(CCNCc2ccc(N(C)C)cc2)c2ccccc2OC)cc1 (stereo unspecified)	?	?	?	i	29µM*	i
CSCCC(c1nnnn1-c1c(C)cccc1C)N1CCN(C/C=C/c2ccccc2)CC1 (stereo unspecified)	-27%	?	?	?	?	i
O=C(Nc1ccc(S(=O)(=O)NC2=NCCCCC2)cc1)c1cccs1	.	-1%	i	i	14%	i
CC(C)CCN1C(=O)CCC1(C)C(=O)NC1CCCCCC1 (stereo unspecified)	-7%	17%	18µM*	i	-23%	i
CCCCCCNC(=O)Nc1nnc(-c2ccncc2)s1	.	.	i	?	.	.
CCOC(=O)c1c(C)[nH]c(C)c1S(=O)(=O)N1CCC(C(=O)Nc2ccccc2CC)CC1	3%	.	?	i	.	i
CCC(=O)N1CCc2cc(S(=O)(=O)CCC(=O)N3CCN(c4cccc(C)c4)C(C)C3)ccc21 (stereo unspecified)	?	.	i	i	.	i
O=c1[nH]cnc2c1sc1nc3c(c(-c4ccc(Cl)cc4)c12)CCC3	-8%	0%	?	i	2%	i
CC1(C(=O)Nc2cnc3ccccc3c2)CCN1C(=O)c1ccccc1CCc1ccccc1 (stereo unspecified)	20µM*	?	18µM*	?	?	i
CCC(NC(=O)CCl)c1ccc(C)cc1 (stereo unspecified)	-2%	?	?	21µM*	?	i
CCOc1ccc(NC(=O)CN(C)C(=O)c2ccc3[nH]c4c(c3c2)CC(C)CC4)cc1OCC (stereo unspecified)	13%	2%	i	i	-3%	i
COc1ccc(C)c2sc(N(CCCN(C)C)C(=O)c3ccc(S(=O)(=O)N4CCc5ccccc5C4)cc3)nc12	28µM*	?	10µM*	?	?	.
C[n+]1cc(-c2ccccc2)n2c1CCCCC2	-8%	-3%	i	?	4%	i
SMILES	ATXN2 expr inh	HT1080-NT tox	KB-V1 cytotox	KB-3-1 tox	HT1080 IDH1KD tx	S2 tox
COc1ccc(CNC(=O)C2CCCCN2S(=O)(=O)c2ccc(F)cc2)cc1 (stereo unspecified)	-15%	.	i	i	.	i
N#Cc1nc(Nc2cc(F)cc(F)c2)c2ncn(CCCN3CCCC3)c2n1	.	.	i	i	.	.
O=S(=O)(Nc1cc(F)ccc1F)c1ccc2[nH]c3c(c2c1)CCCCC3	?	.	i	i	.	?
c1ccc(CCN=C2CCCc3c2[nH]c2ccccc32)cc1	-1%	3%	?	13µM*	24%	?
CCc1nc(SCC(=O)N2CCN(c3ccccc3)CC2)c2oc3ccccc3c2n1	-39%	7%	13µM*	i	-17%	?
Cc1ccc(NC(=O)C(=O)NCC(c2cccnc2)N2CCc3ccccc3C2)cc1 (stereo unspecified)	.	.	i	i	.	.
COc1cccc(C(=O)NCC2Cc3c(F)ccc(-c4ncccn4)c3O2)c1OC (stereo unspecified)	.	.	.	.	.	i
CSc1nnc(NC(=O)c2nc(S(=O)(=O)Cc3ccccc3)ncc2Cl)s1	?	21µM*	?	18µM*	23µM*	.
CCN1CCN(Cc2ccc(NC(=O)c3ccc(C)c(NC(=O)c4cc(-c5ccc(Br)cc5)n[nH]4)c3)cc2C(F)(F)F)CC1	32µM*	-18%	?	?	-26%	25µM*
O=C(CN1N=C(c2ccccc2)CCC1=O)NCCN1CCc2ccccc2C1	-5%	-2%	9.2µM*	i	0%	i
CCc1cc2cc(C)ccc2nc1SCC(=O)Nc1cc(C)on1	-4%	-1%	9.2µM*	i	-21%	i
COc1ccc(N2CCN(CCCNC(=O)c3ccc4nc(Cc5ccccc5)oc4c3)CC2)cc1	16µM*	.	i	?	.	10µM*
CC(=O)NCC(=O)N1[C@H]2CC[C@H]1c1cc(Nc3ncc(C(F)(F)F)c(NC4CCC4)n3)ccc12	4.9µM*	.	.	.	.	.
C=CCOc1ccc(Br)cc1/C=N/O	-17%	-2%	i	i	-1%	i
COc1ccc(/C=C\C(=O)CC(O)(c2ccccc2)C(F)(F)F)cc1 (stereo unspecified)	-20%	?	?	i	11µM*	i
COc1ccccc1-c1ccnc(-n2ncc(C(=O)N3CCN(C(C)C)CC3)c2-c2ccco2)n1	.	.	.	.	.	i
O=C(Nc1ccc2c(c1)OCCO2)C1CCN(S(=O)(=O)c2ccc3c(c2)OCCO3)CC1	14%	27%	15µM*	i	5%	i
COc1ccc(CN2C(=O)c3ccccc3C2c2nnnn2-c2ccc3c(c2)OCCO3)cc1 (stereo unspecified)	-7%	-10%	i	i	0%	i
Cc1cc(-n2c(SCC(=O)Nc3ccc(Br)cc3)nc3n[nH]c(C)c3c2=N)ccc1Cl	-23%	1%	i	?	-4%	?

Compound activity (PubChem)
